In PubChem BioAssay:
The source made the active and inactive calls. Unless noted, no rule for the calls is given here.

What was measured:
[1] = test system: Wnt5a (protein binding on small-molecule microarray); assay: small molecules binding Wnt5a protein – biophysical, small-molecule microarray, 635/667 nm fluorescence, primary screen (AID 1142); conditions: 635 nm fluorescence, higher = more signal;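 also: fluorescence read at 667 nm with signal to noise per printed feature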
[2] = ATP-based viability of Huh7 replicon cells – cell-based, CellTiter-Glo luminescence, basal, 48 h, cytotoxicity control for HCV replication inhibitor project, primary screen (AID 1143); conditions: higher = more signal, called active from +8 up or from −8 down;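 also: Huh7 hepatoma cells carrying a hepatitis C replication reporter with no stimulus; test concentration not given here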
[3] = Pseudomonas biofilm growth suppression – PAO1 strain, BacTiter-Glo luminescence, LB-PBS, primary screen (AID 1144); conditions: P. aeruginosa PAO1 biofilm, 12 h, higher = more signal
[4] = basal CRE-LacZ reporter activity in PC12 – cell-based, unstimulated, primary screen (AID 1145); conditions: no forskolin, luminescence, 4.5 h, higher = more signal, called active from +8 up or from −8 down
[5] = forskolin-driven CRE-LacZ activity in PC12 – cell-based, CRE-LacZ reporter, forskolin-stimulated, primary screen (AID 1146); conditions: luminescence, 4.5 h, higher = more signal, called active from +8 up or from −8 down;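 also: PC12 cells with 6xCRE LacZ reporter stimulated by forskolin 10 µM; beta-galactosidase reporter signal reflecting CREB driven transcription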
[6] = target: Streptavidin (Streptomyces avidinii) (UniProt P22629); assay: compounds binding control protein streptavidin – biophysical, small-molecule microarray, 635/667 nm fluorescence, artefact control for SMM compound annotation, primary screen (AID 1147); conditions: higher = more signal;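 also: signal reflects streptavidin binding to arrayed compounds as a control protein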
Sequence of Streptavidin (Streptomyces avidinii) (P22629 whole entry, looked up): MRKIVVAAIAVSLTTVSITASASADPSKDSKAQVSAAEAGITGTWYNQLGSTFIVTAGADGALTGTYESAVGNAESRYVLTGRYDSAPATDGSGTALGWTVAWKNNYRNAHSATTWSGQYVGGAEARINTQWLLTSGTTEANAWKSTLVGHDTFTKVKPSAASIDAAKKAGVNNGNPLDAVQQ

[7] = probe aInhba binding on compound microarray – biochemical, small-molecule microarray, 635/667 nm fluorescence, primary screen (AID 1148); conditions: higher = more signal;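 also: score merges 667nm spot fluorescence with signal-to-noise for antibody binding to printed compounds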
Torsin-1A (Homo sapiens) [8] = target: Torsin-1A (Homo sapiens) (UniProt O14656); assay: TOR1A wild-type binding on microarray – cell lysate, small-molecule microarray, lysate, 635/667 nm, primary screen (AID 1149); conditions: COS7 hTOR1A-WT lysate, 635 nm fluorescence, higher = more signal
Sequence of Torsin-1A (Homo sapiens) (O14656 whole entry, looked up): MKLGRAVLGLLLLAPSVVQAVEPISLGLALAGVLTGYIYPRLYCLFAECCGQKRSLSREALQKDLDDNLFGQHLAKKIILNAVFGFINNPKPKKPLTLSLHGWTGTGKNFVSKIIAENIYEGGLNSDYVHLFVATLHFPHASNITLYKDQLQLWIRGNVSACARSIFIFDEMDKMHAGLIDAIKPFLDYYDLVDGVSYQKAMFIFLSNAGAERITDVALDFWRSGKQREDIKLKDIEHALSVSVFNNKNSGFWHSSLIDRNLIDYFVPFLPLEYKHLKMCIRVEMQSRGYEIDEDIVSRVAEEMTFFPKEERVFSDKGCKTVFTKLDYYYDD

Torsin-1A (Homo sapiens) [9] = target: Torsin-1A (Homo sapiens) (UniProt O14656); assay: torsin A mutant lysate binding on microarrays – cell lysate, small-molecule microarray, COS7 lysate, 635/667 nm fluorescence, primary screen (AID 1150); conditions: COS7 hTOR1A mutant lysate, 635 nm fluorescence, higher = more signal;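 also: score pools 667 nm emission and signal to noise measuring lysate protein binding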
[10] = test system: Sonic hedgehog protein (Shh); assay: Sonic hedgehog microarray binding compounds – biochemical, small-molecule microarray, 635/667 nm fluorescence, primary screen (AID 1151); conditions: 635 nm fluorescence, higher = more signal;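 also: Shh protein binding to compounds spotted on small-molecule microarray slides; score combines spot fluorescence intensity with signal-to-noise across triplicate slides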
[11] = optical density shifts of acrAB sulA E. coli – strain DRC41, OD650, 48 h, E. coli filamentation inducer project, primary screen (AID 1152); conditions: higher = more signal, called active from +8 up or from −8 down;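 also: E. coli MC1000 strain DRC41 lacking acrAB efflux pump and sulA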
[12] = probe aLefty1 binding on compound microarray – biochemical, small-molecule microarray, 635/667 nm fluorescence, primary screen (AID 1153); conditions: higher = more signal;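 also: score merges spot fluorescence with signal-to-noise ratio from the scanned slide images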
[13] = plasmodial surface anion channel blockers, osmotic lysis – cell-based, P. falciparum Indochina, OD700, 1 h, primary screen (AID 1154); conditions: P. falciparum Indochina infected RBC osmotic lysis, higher = more signal, called active from +8 up or from −8 down
[14] = plasmodial surface anion channel blockers, osmotic lysis – cell-based, P. falciparum Indochina, OD700, 2 h, primary screen (AID 1155);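 also: lysis reports solute entry through the parasite surface anion channel PSAC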; conditions: P. falciparum Indochina infected erythrocytes, higher = more signal, called active from +8 up or from −8 down
[15] = changes in parasitized red cell lysis, either direction – P. falciparum Indochina, OD700, 3 h, PSAC antagonist project, primary screen (AID 1156); conditions: P. falciparum-infected erythrocytes, osmotic lysis, higher = more signal, called active from +8 up or from −8 down
[16] = plasmodial surface anion channel blockers, osmotic lysis – cell-based, P. falciparum Indochina, OD700, 18 h, primary screen (AID 1157); conditions: P. falciparum Indochina infected erythrocytes, osmotic lysis OD700, 18 h; higher = more signal, called active from +8 up or from −8 down
[17] = S6 kinase pathway phospho-S6 level changes – cell-based, A549, cytoblot, luminescence, serum-stimulated, primary screen (AID 1158); conditions: 5 h, higher = more signal;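 also: serum-stimulated A549 lung adenocarcinoma cells; signal is phosphorylated S6 detected by cytoblot immunostaining with HRP secondary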
[18] = target: NADPH oxidase 2 (Homo sapiens) (UniProt P04839); assay: compounds shifting NOX2 Amplex Red fluorescence – cell-based, HEK293-NOX2, PMA-stimulated, NOX inhibitor project, primary screen (AID 1159); conditions: 45 min, higher = more signal, called active from +8 up or from −8 down; also: test concentration not given here
Sequence of NADPH oxidase 2 (Homo sapiens) (P04839 whole entry, looked up): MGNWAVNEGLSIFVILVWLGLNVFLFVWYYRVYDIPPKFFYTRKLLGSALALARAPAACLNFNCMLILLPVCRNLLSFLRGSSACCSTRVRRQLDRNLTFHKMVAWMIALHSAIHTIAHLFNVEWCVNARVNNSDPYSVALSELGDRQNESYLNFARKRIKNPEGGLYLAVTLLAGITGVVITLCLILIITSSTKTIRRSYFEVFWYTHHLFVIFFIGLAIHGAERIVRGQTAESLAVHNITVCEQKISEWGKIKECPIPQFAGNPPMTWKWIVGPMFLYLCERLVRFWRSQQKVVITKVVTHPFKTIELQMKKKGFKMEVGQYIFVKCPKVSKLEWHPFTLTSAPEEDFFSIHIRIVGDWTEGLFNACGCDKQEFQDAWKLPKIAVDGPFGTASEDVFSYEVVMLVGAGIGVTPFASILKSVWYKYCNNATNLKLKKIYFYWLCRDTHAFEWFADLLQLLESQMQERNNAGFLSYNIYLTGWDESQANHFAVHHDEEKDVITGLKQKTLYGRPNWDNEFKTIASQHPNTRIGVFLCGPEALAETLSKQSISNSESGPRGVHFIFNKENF

[19] = target: NADPH oxidase 4 (Homo sapiens) (UniProt Q9NPH5); assay: compounds shifting NOX4 Amplex Red fluorescence – cell-based, HEK293-NOX4, tetracycline-induced, NOX inhibitor project, primary screen (AID 1160); conditions: HEK293-NOX4, Amplex Red H2O2 fluorescence, 45 min; higher = more signal, called active from +8 up or from −8 down
Sequence of NADPH oxidase 4 (Homo sapiens) (Q9NPH5 whole entry, looked up): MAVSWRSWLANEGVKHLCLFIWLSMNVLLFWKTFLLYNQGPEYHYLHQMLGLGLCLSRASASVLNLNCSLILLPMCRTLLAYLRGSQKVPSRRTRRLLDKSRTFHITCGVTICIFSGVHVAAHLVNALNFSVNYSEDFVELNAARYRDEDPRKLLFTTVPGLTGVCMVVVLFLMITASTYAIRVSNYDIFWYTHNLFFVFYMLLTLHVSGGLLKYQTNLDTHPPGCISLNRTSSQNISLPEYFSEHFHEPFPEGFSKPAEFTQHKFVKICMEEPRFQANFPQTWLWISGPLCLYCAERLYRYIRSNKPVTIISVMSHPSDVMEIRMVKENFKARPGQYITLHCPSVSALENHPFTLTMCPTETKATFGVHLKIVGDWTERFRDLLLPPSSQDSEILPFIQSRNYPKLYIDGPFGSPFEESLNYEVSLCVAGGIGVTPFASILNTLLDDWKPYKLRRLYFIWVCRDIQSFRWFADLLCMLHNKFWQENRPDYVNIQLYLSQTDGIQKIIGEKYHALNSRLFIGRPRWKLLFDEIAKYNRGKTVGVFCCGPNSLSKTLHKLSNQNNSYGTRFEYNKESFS

[20] = target: NADPH oxidase 5 (Homo sapiens) (UniProt Q96PH1); assay: compounds shifting NOX5 Amplex Red fluorescence – cell-based, HEK293-NOX5, NOX inhibitor project, primary screen (AID 1161); conditions: HEK293-NOX5, ionomycin, 45 min, higher = more signal
Sequence of NADPH oxidase 5 (Homo sapiens) (Q96PH1 whole entry, looked up): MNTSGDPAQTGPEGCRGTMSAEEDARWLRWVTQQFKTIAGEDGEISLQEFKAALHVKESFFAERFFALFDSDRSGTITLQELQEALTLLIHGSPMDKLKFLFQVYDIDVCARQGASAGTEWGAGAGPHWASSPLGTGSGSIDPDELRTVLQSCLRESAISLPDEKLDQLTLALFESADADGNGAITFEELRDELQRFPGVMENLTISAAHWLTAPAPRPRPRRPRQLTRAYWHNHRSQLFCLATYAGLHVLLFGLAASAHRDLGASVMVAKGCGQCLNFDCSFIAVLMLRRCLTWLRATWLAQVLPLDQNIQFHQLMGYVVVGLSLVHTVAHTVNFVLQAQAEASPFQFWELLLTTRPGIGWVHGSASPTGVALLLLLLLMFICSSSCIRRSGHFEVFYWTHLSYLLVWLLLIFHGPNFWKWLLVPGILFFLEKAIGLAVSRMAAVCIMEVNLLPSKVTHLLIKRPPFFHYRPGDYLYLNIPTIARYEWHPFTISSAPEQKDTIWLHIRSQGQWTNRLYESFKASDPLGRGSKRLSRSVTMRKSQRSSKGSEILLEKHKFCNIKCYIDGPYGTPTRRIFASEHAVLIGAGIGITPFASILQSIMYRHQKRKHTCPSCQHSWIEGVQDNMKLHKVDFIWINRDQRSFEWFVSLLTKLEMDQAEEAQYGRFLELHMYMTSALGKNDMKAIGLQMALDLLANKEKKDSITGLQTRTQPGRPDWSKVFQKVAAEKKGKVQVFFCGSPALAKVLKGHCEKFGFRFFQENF

Row | SMILES | composite z-score [1] | z-score [2] | z-score [3] | z-score [4] | z-score [5] | composite z-score [6] | composite z-score [7] | composite z-score (Torsin-1A (Homo sapiens) [8]) | composite z-score (Torsin-1A (Homo sapiens) [9]) | composite z-score [10] | z-score [11] | composite z-score [12] | z-score [13] | z-score [14] | z-score [15] | z-score [16] | z-score [17] | z-score [18] | z-score [19] | z-score [20]
1 | COc1ccc([Si](C)(C)[C@H]2[C@H](CC(=O)N3Cc4ccccc4C[C@H]3CO)O[C@@]3(C(=O)N(Cc4cccc(N5CCCCC5=O)c4)c4ccccc43)[C@@H]2C)cc1 | 0.329 | -3.48 (inactive) | -0.185 (inactive) | 2.21 (inactive) | 0.114 (inactive) | -0.0717 | 0.0422 | 0.849 | 0.431 | 2.15 | -0.431 (inactive) | 0.0391 | 3.41 (inactive) | 0.966 (inactive) | 0.357 (inactive) | 0.549 (inactive) | 1.83 | -0.508 (inactive) | 0.916 (inactive) | -0.169
2 | O=C1c2ccccc2[C@](Cc2ccccc2I)(C(=O)NCc2ccccc2)[C@H](c2ccc(CO)cc2)N1C1CCCCC1 | 0.52 | -4.84 (inactive) | -0.479 (inactive) | 0.0655 (inactive) | -0.183 (inactive) | 1.71 | 0.295 | 0.326 | 0.489 | 1.75 | 1.28 (inactive) | 0.254 | 2.39 (inactive) | 0.105 (inactive) | 0.0371 (inactive) | -1.34 (inactive) | 3.43 | 1.65 (inactive) | 0.289 (inactive) | 1.35
3 | C=CCN1Cc2ccccc2C[C@@]2(N=C(c3ccc(OCCCO)cc3)O[C@H]2c2ccccc2)C1=O | 0.762 | -5.03 (inactive) | -0.8 (inactive) | -0.23 (inactive) | -1.51 (inactive) | 0.0967 | 0.0471 | 0.233 | 0.983 | 1.05 | 0.404 (inactive) | 0.57 | 28.1 (active) | 23.6 (active) | 2.55 (inactive) | 5.74 (inactive) | 0.624 | -5.76 (inactive) | -0.323 (inactive) | -3.72
